# Data published in PubChem BioAssay (NCATS).
# Inconclusive results are not listed. Calls of active or inactive are those of the source. Unless noted, calls come from the whole dose curve; as a rule, active = well fitted curve in the direction sought with a large enough effect; inconclusive = small, poorly fitted or top-dose-only effect, or another doubt; inactive = no such curve, though single readings can be large; an effect the other way counts as inactive or inconclusive.
# Tests used:
# [1] = target: Lysosomal acid glucosylceramidase (Homo sapiens) (UniProt P04062); test: Glucocerebrosidase-p2 (AID 348; in the data active = potency below about 10 µM; note: potency is the fitted concentration of half-maximal effect); conditions: purified GBA, blue fluorogenic substrate, 40 min
# Chain of Lysosomal acid glucosylceramidase (Homo sapiens) (P04062 whole entry, looked up): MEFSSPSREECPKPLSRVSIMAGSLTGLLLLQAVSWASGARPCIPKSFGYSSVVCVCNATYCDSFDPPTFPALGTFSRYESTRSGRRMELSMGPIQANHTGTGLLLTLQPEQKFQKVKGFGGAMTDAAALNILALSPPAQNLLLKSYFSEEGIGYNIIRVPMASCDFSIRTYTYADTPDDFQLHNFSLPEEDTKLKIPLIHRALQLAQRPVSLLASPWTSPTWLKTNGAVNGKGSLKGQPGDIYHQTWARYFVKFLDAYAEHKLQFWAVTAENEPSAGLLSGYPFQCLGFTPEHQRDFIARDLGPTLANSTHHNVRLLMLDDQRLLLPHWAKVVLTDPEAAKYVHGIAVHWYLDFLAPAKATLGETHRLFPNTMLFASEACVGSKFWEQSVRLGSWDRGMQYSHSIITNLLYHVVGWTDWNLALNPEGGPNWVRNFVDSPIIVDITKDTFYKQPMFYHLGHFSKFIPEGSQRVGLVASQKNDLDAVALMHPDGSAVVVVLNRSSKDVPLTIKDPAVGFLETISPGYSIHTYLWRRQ
# Method in brief: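 Compounds titrated from 0.6 nM upwards against 0.2 nM enzyme in pH 5.9 citric acid/KH2PO4, taurocholate, tween-20; blue fluorogenic substrate 80 uM, 40 min room temperature, stopped and read Ex 365/Em 440 for AC50.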
# [2] = AP1 Signaling Pathway (AID 357; active = well fitted curve in either direction with a large enough effect, not every such curve was filed as active; note: % is set by controls: 0 for no effect and ±100 for the full control effect); conditions: ME-180 AP-1-bla reporter, EGF-induced, beta-lactamase ratio, 5 h; at 7.69 µM (top of the series) unless noted
# Method in brief: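 ME-180 cells with beta-lactamase reporter under AP-1 response element, stimulated with EC50 EGF; compounds tested in titration series, 5 h at 37 °C. CCF4 substrate added 2.5 h at room temperature; 460/530 nm emission ratio gave %activity and AC50.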
# [3] = target: Cytochrome P450 1A2 (Homo sapiens) (UniProt P05177); test: p450-cyp1a2 (AID 410; calls by dose curve; note: potency is the fitted concentration of half-maximal effect); conditions: recombinant CYP1A2, luciferin-ME demethylation, luminescence; series mostly up to 57 µM
# Chain of Cytochrome P450 1A2 (Homo sapiens) (P05177 whole entry, looked up): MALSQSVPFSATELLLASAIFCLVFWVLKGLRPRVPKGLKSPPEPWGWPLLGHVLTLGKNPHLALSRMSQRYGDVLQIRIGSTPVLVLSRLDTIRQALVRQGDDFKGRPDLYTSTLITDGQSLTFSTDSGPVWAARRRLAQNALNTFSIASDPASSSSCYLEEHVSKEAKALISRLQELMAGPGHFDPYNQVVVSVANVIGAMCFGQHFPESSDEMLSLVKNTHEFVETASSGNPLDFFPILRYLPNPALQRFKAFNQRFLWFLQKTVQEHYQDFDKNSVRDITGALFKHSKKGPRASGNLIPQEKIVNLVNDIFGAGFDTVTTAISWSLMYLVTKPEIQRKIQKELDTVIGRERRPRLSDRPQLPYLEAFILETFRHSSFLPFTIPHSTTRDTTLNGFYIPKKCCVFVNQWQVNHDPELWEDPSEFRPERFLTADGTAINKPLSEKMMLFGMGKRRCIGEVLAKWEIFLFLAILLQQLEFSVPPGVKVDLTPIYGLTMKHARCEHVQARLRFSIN
# Method in brief: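 Human CYP1A2 (20nM) demethylated Luciferin-ME at its Km (100uM) in 100mM KPO4. After 10 min compound preincubation, NADPH regeneration ran the reaction 60 min at room temperature. Luciferin was read by luminescence, normalized to 57 uM furafylline.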
# [4] = NFAT Signaling Pathway (AID 444; active = well fitted curve in either direction with a large enough effect, not every such curve was filed as active;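 note: carbachol stimulus at about its EC50 of 1 µM final; % is set by controls: 0 for no effect and ±100 for the full control effect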); conditions: Jurkat NFAT-bla M1, carbachol, beta-lactamase ratio, 5 h; at 7.69 µM (top of the series) unless noted
# Method in brief: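 Read-out: CCF4 FRET ratio (460 nm/530 nm) after 1 h RT dye loading, used for %activity and AC50 from titration series. Cells: Jurkat NFAT-β-lactamase/M1 line, treated with compound plus 1 uM carbachol for 5 h, 37 °C.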
# [5] = Stat Signaling Pathway (AID 446; active = well fitted curve in either direction with a large enough effect, not every such curve was filed as active;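 note: ME-180 cervical cancer cells given 40 pM IL-6 alongside compound; SIE-controlled beta-lactamase reporter measured as 460/530 nm FRET emission ratio; % is set by controls: 0 for no effect and ±100 for the full control effect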); conditions: ME-180 SIE beta-lactamase reporter, IL-6 stimulated, 5 h; at 7.69 µM (top of the series) unless noted
# Method in brief: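 IL-6/STAT signaling read in ME-180 cells via an SIE beta-lactamase reporter. Stimulus was 40 pM IL-6 (its AC50) for 5 hrs, so both activation and inhibition register.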
# [6] = target: Glucocorticoid receptor (Homo sapiens) (UniProt P04150); test: GR-EFC Redistribution (AID 451; calls by dose curve; note: potency is the fitted concentration of half-maximal effect); conditions: CHO-K1 GR-EFC translocation, beta-gal luminescence, 2 h
# Chain of Glucocorticoid receptor (Homo sapiens) (P04150 whole entry, looked up, the tested form may be a part): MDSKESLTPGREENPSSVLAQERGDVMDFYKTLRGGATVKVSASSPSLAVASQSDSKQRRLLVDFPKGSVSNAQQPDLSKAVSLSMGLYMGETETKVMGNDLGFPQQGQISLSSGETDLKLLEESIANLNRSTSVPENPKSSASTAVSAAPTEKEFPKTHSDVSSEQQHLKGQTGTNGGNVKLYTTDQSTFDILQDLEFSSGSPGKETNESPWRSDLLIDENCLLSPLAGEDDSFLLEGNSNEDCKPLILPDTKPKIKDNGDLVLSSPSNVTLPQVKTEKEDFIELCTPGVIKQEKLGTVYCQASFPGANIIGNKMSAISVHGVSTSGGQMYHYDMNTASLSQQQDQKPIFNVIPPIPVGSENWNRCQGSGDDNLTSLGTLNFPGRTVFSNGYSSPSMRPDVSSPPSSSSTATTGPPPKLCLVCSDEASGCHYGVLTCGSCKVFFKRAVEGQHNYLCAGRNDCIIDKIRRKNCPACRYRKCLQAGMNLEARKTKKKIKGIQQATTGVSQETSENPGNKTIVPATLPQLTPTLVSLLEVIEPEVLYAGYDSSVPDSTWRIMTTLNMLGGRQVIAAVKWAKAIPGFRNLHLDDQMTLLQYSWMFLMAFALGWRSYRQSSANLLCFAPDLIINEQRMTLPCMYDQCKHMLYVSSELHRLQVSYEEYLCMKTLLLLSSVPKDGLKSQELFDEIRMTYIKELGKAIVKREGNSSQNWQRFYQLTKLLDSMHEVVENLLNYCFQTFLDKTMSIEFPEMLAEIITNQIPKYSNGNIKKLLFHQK
# Method in brief: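 Translocation of GR-ED fusion to nuclear EA restores b-gal, read by luminescence after 1 h room-temperature detection. Engineered CHO-K1 biosensor cells, 1,000/well, exposed 2 h at 37 C to titrations up to 46 uM final.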
# [7] = target: Mitogen-activated protein kinase 10 (Mus musculus) (UniProt Q61831); test: JNK3 AlphaScreen Assay (AID 530; active = well fitted curve in either direction with a large enough effect, not every such curve was filed as active;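 note: kinase came from lysate of stimulated human HepG2 cells; signal reports phosphorylation of biotinylated GST-cJun 1-79 at Ser73 with 10 µM ATP; % is set by controls: 0 for no effect and ±100 for the full control effect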); conditions: JNK3 lysate, c-Jun phosphorylation; series mostly up to 57.1 µM
# Method in brief: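 Room-temperature AlphaScreen kinase assay; pre-activated HepG2 lysate as JNK3 source, biotin-GST-cJun(1-79) substrate, 10 uM ATP, compound 15 min preincubation.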
# [8] = target: 3',5'-cyclic-AMP phosphodiesterase 4B (Homo sapiens) (UniProt Q07343); test: qHTS Assay for Inhibitors of PDE-IV (AID 607; active = well fitted activation curve with a large enough effect in the main read-out, with a control signal flat, not every such curve was filed as active; note: % of control where 0% means no effect); conditions: HEK293 ACTOne CNG channel cells, membrane potential fluorescence; series mostly up to 22.9 µM
# Chain of 3',5'-cyclic-AMP phosphodiesterase 4B (Homo sapiens) (Q07343 whole entry, looked up): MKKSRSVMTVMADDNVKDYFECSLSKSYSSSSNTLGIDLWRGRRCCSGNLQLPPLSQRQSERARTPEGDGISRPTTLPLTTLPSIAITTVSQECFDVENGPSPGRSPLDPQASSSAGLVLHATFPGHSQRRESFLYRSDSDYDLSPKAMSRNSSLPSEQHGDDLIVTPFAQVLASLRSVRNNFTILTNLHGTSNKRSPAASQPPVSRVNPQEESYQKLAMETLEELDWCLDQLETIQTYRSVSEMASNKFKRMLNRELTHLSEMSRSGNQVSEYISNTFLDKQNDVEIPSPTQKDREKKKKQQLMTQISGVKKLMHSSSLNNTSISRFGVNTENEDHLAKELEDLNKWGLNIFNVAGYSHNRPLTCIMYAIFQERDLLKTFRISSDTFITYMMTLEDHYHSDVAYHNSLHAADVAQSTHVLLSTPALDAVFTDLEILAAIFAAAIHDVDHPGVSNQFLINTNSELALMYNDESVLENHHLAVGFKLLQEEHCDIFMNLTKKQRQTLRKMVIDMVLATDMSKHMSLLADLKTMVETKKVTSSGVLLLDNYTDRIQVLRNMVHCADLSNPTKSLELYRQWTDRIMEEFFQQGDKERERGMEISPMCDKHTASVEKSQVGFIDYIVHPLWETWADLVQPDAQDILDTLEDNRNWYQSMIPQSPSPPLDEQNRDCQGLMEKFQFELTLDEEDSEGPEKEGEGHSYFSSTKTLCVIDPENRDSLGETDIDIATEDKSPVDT
# Method in brief: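 Live HEK293 cells with a modified cyclic nucleotide-gated (CNG) channel report intracellular cAMP via membrane-potential dye fluorescence (ex 535/em 590 nm). Endogenous PDE-IV was targeted. Compounds were tested at up to 22.9 uM final; RO 20-1724 100 uM served as control.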
# [9] = target: Cytochrome P450 3A4 (Homo sapiens) (UniProt P08684); test: qHTS Assay for Activators of Cytochrome P450 3A4 (AID 885); conditions: recombinant CYP3A4, Luciferin-PPXE luminescence, 60 min; series mostly up to 57.1 µM; note: nearly all actives have a fitted effect of over 65% in size
# Chain of Cytochrome P450 3A4 (Homo sapiens) (P08684 whole entry, looked up): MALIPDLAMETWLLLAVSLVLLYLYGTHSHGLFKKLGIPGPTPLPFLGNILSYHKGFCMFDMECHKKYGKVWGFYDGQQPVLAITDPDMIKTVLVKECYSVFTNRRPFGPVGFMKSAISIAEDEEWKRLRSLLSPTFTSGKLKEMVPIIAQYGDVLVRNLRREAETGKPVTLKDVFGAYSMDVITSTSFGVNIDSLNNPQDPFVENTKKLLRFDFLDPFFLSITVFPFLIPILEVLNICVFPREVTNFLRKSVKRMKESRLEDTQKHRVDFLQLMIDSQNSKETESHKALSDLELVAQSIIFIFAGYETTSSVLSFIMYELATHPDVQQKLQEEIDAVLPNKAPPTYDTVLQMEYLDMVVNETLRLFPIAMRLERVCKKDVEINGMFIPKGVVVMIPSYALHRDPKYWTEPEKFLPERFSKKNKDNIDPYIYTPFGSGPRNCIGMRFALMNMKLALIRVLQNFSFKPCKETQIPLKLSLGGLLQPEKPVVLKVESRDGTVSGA
# Method in brief: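 Quantitative HTS format: compounds preincubated with 20nM human CYP3A4 and Luciferin-PPXE substrate at KM, reaction started by NADPH regeneration, stopped after 60 min, luciferase luminescence read 20 min later.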
# [10] = Confirmation and Secondary Assay for Modulators of Hemoglobin Beta Chain Splicing at IVS2 654 locus (AID 910); conditions: HeLa EGFP-654 splicing reporter, GFP fluorescence, 48 h; series mostly up to 38.3 µM;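 note: HeLa cells stably carrying EGFP split by mutant beta-globin IVS2-654 intron; per-well total GFP intensity by laser scanning cytometry after 2-day treatment; % of control where 0% means no effect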
# Method in brief: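 Readout: per-well total peak green fluorescence (488 nm ex, 500–520 nm em) from objects 5–250 µm, reflecting correct splicing of an EGFP-654 reporter. Compounds were applied for 2 days at 37 °C to overnight-plated HeLa EGFP-654 cells; controls were DMSO and 500 nM IVS2-654 PNA.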
# [11] = Confirmation and Secondary Assay for Modulators of Hemoglobin Beta Chain Splicing at IVS2 705 locus (AID 930); conditions: HeLa EGFP-705 splicing reporter, GFP fluorescence, 48 h; series mostly up to 38.3 µM;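 note: HeLa cells stably expressing the EGFP-705 splicing reporter; GFP fluorescence per well restored by corrected splicing of the IVS2-705 intron in EGFP; % of control where 0% means no effect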
# Method in brief: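 Assay measures total GFP intensity per well in HeLa EGFP-705 cells after 2 days with compound; mis-splicing normally truncates EGFP, so fluorescence indicates corrected splicing.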
# [12] = qHTS Assay for Lipid Storage Modulators (AID 1519; calls by dose curve); conditions: Drosophila S3 cells, BODIPY lipid droplet/cell ratio, laser cytometry, cells loaded with oleic acid; for activity change, negative = inhibition: at 57.5 µM (top of the series)
# Method in brief: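 Cells seeded at 5,000 per well were treated with compounds over a concentration series and loaded with oleic acid (400 uM, as added). Lipid droplet fluorescence (488 nm excitation, 500-530 nm channel) was read by laser-scanning cytometry and normalized to 20 uM Triacsin C.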
# [13] = target: Ubiquitin carboxyl-terminal hydrolase 1 (Homo sapiens) (UniProt O94782); test: Inhibitors of USP1/UAF1: Pilot qHTS (AID 504865); conditions: purified USP1/UAF1, Ub-rhodamine cleavage fluorescence; series mostly up to 54.9 µM;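 note: rhodamine fluorescence freed from ubiquitin-rhodamine substrate followed over time; top concentration of the series differs between compounds; % is set by controls: 0 for no effect and ±100 for the full control effect; nearly all actives have a fitted effect of over 35% in size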
# Chain of Ubiquitin carboxyl-terminal hydrolase 1 (Homo sapiens) (O94782 whole entry, looked up): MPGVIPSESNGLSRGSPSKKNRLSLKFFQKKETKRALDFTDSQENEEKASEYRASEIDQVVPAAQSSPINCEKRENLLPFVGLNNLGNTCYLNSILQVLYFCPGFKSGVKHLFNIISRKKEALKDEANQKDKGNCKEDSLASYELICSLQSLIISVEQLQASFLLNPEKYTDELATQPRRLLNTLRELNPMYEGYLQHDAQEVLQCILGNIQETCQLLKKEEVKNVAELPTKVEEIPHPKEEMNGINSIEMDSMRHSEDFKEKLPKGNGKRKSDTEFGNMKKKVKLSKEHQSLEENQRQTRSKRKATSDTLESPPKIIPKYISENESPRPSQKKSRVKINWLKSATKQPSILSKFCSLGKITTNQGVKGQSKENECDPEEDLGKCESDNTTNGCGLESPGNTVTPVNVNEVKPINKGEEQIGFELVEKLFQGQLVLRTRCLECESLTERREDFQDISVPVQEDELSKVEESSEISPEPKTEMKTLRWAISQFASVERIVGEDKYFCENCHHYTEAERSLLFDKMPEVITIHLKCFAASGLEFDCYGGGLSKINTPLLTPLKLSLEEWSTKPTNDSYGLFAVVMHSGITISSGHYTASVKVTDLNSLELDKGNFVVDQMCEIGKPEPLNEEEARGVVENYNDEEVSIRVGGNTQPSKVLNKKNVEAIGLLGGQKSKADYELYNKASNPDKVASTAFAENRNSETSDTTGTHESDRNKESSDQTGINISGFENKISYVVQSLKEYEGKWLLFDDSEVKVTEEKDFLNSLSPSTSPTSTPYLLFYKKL
# Method in brief: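 1nM USP1/UAF1 + cpd, 15 min RT; start w/ Ub-Rho 150nM final; kinetic FL 480/540 nm, 6 reads q60 s. Buffer 50mM HEPES pH 7.8, 0.5mM EDTA, 1mM TCEP, 0.01% Tween-20, 0.1 mg/ml BSA.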
# [14] = Primary qHTS for small molecule stabilizers of the endoplasmic reticulum resident proteome: Secreted ER Calcium Modulated Protein (SERCaMP) assay (AID 1508630); conditions: SH-SY5Y GLuc-SERCaMP (Gaussia luciferase released on ER calcium loss) secretion, thapsigargin, luminescence; series mostly up to 38.4 µM; note: % is set by controls: 0 for no effect and ±100 for the full control effect
# Method in brief: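 GLuc-SERCaMP-expressing SH-SY5Y cells, pretreated 16 h with compound, are challenged with thapsigargin to empty ER calcium stores; after 4 h, coelenterazine is added directly to the medium and luminescence is imaged.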
# [15] = target: Glucocorticoid receptor (Homo sapiens) (UniProt P04150); test: GR-GFP Redistribution (AID 450;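 active = compounds whose dose series gives a full or clear partial fitted curve of increased nuclear translocation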; note: potency is the fitted concentration of half-maximal effect); conditions: U2OS GR-GFP nuclear translocation, laser cytometry, 2 h
# [16] = target: Cytochrome P450 3A4 (Homo sapiens) (UniProt P08684); test: qHTS Assay for Inhibitors and Substrates of Cytochrome P450 3A4 (AID 884); conditions: recombinant CYP3A4, Luciferin-PPXE luminescence; series mostly up to 57.1 µM; note: potency is the fitted concentration of half-maximal effect; nearly all actives have a fitted effect of over 50% in size
# Method in brief: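 20 nM human CYP3A4 with 25 uM Luciferin-PPXE (at KM) in 200 mM KPO4, preincubated 10 min with compound; NADPH regeneration started a 60 min RT reaction. Luciferin detected by luminescence, normalized to 57 uM ketoconazole as full inhibition.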
# [17] = target: Cytochrome P450 2D6 (Homo sapiens) (UniProt P10635); test: qHTS Assay for Inhibitors and Substrates of Cytochrome P450 2D6 (AID 891); conditions: recombinant CYP2D6, luciferin-ME EGE luminescence; series mostly up to 57.1 µM; note: potency is the fitted concentration of half-maximal effect; nearly all actives have a fitted effect of over 60% in size
# Chain of Cytochrome P450 2D6 (Homo sapiens) (P10635 whole entry, looked up): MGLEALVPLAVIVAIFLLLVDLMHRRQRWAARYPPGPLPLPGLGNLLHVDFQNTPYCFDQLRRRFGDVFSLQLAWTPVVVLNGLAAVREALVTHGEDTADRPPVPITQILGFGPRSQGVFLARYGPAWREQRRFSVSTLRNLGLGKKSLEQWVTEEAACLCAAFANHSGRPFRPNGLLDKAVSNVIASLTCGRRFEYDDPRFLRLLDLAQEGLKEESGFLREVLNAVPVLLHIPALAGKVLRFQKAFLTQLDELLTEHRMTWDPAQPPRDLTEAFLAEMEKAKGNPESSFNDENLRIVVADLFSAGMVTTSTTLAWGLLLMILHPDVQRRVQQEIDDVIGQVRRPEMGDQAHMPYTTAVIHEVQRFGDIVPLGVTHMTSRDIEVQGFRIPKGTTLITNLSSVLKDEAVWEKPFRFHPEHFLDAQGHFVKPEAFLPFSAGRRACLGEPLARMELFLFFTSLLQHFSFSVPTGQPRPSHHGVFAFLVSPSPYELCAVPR
# Method in brief: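 Human CYP2D6 (5 nM) with 30 uM Luciferin-ME EGE (at Km) in 100 mM KPO4, compound preincubated 10 min, then NADPH regeneration system for 60 min at room temperature. Luciferin read by luminescence; normalized to 1.43 uM quinidine.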
# [18] = target: Cytochrome P450 2C19 (Homo sapiens) (UniProt P33261); test: qHTS Assay for Inhibitors and Substrates of Cytochrome P450 2C19 (AID 899); conditions: recombinant CYP2C19, luciferin-H EGE luminescence; series mostly up to 57.1 µM; note: potency is the fitted concentration of half-maximal effect; nearly all actives have a fitted effect of over 60% in size
# Chain of Cytochrome P450 2C19 (Homo sapiens) (P33261 whole entry, looked up): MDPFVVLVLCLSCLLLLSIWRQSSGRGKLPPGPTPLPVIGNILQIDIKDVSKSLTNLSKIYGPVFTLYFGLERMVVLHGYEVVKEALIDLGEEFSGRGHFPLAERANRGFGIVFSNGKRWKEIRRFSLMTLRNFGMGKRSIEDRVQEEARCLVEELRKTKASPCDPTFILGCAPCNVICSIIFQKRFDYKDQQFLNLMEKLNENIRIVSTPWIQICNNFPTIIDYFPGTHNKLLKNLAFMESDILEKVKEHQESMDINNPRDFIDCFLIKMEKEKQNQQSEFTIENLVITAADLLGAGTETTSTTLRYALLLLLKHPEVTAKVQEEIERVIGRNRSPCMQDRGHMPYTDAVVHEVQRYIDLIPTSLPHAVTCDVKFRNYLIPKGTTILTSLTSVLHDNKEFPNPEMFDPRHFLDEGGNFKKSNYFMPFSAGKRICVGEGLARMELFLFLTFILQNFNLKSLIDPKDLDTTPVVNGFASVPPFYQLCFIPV
# Method in brief: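 Reactions contain 5nM enzyme, 10uM Luciferin-H EGE (KM) and 50mM KPO4; compound preincubates 10 min at 37C, NADPH regeneration starts turnover for 60 min. Luminescence after detection reagent gives activity.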
# [19] = qHTS Assay for Identification of Small Molecule Agonists for Hypoxia Response Element Signaling Pathway (AID 914; active = well fitted activation curve with a large enough effect in the signal ratio, with a control signal flat, not every such curve was filed as active; the % refers to the signal ratio; note: % of control where 0% means no effect); conditions: ME-180 (cervical carcinoma) HRE-bla reporter, beta-lactamase ratio, CoCl2, 17 h; activation: stronger effect = higher value
# Method in brief: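 Compounds in a titration series were added to ME-180 reporter cells alongside an EC50 level of CoCl2. After 17 hours, beta-lactamase activity was read as the 460nm/530nm emission ratio of CCF4, giving AC50 values.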
# [20] = measured here: cell count channel max response
# [21] = measured here: lipid channel max response
compound,measurement,setting,value
CN(C)c1ncnc2ccc(-c3ccccc3C#N)cc12,Potency,[1],> 11.4 µM (inactive)
same,"activity change, negative = inhibition",[2],-24% (inactive)
same,Potency,[3],0.398 µM (active)
same,"activity change, negative = inhibition",[4],20.3% (inactive)
same,"activity, negative = inhibition",[5],18.9% (inactive)
same,Potency,[6],> 46 µM (inactive)
same,outcome,[7],inactive
same,Potency,[8],inactive
same,Potency,[9],inactive
same,outcome,[10],inactive
same,outcome,[11],inactive
same,"activity change, negative = inhibition",[12],8.38% (inactive)
same,max response,[12]; [20],15.4%
same,max response,[12]; [21],23.3%
same,Potency,[13],inactive
same,Potency,[14],inactive
CN(C)c1ccc(-c2ccc3ncnc(N4CCNCC4)c3c2)cc1,Potency,[1],> 11.4 µM (inactive)
same,"activity change, negative = inhibition",[2],5.26% (inactive)
same,Potency,[3],2.51 µM (active)
same,"activity change, negative = inhibition",[4],-13.1% (inactive)
same,"activity, negative = inhibition",[5],5.8% (inactive)
same,Potency,[15],> 46 µM (inactive)
same,Potency,[6],> 46 µM (inactive)
same,outcome,[7],inactive
same,Potency,[8],inactive
same,Potency,[9],inactive
same,outcome,[10],inactive
same,outcome,[11],inactive
same,"activity change, negative = inhibition",[12],7.34% (inactive)
same,max response,[12]; [20],-3.08%
same,max response,[12]; [21],4.85%
same,Potency,[14],inactive
Cc1cccc(CNc2ncncc2-c2ccc3c(c2)OCO3)c1,Potency,[1],> 11.4 µM (inactive)
same,"activity change, negative = inhibition",[2],-0.728% (inactive)
same,Potency,[3],0.126 µM (active)
same,"activity change, negative = inhibition",[4],-2.79% (inactive)
same,"activity, negative = inhibition",[5],-19.6% (inactive)
same,Potency,[15],> 46 µM (inactive)
same,Potency,[6],> 46 µM (inactive)
same,outcome,[7],inactive
same,Potency,[16],0.251 µM (active)
same,Potency,[9],inactive
same,Potency,[17],6.31 µM (active)
same,Potency,[18],0.501 µM (active)
same,outcome,[10],inactive
same,activation,[19],-16.9% (inactive)
same,outcome,[11],inactive
same,"activity change, negative = inhibition",[12],12.7% (inactive)
same,max response,[12]; [20],7.25%
same,max response,[12]; [21],23.1%
same,Potency,[14],inactive
